Screens deposited in PubChem by National Center for Advancing Translational Sciences (NCATS).
Shown are actives, neighbours in structure and some others; about 1.8% of the full set was active somewhere.
BRCA1 expr act: activators of BRCA1 expression | Potency, µM (top dose mostly 46.1 µM), hits mostly activators | 380,000 tested, 1.1% active | AID 624202 | MCF7-BRCA1-FFLuc reporter, luminescence, 48 h; response scale: scaled: vehicle 0%, 10 µM genistein 100%; further: nearly all actives have a fitted effect of over 80% in size
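First, MCF7-BRCA1-FFLuc cells (2000/well) attach for 2 h; next, compounds are pin-added and incubated 48 h at 37 °C; finally, luciferase reagent is added and luminescence read after 15 min.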
Akt phos inh: blocks phosphorylation of Akt | activity change, % for hits at 50 µM | Neuro2A IGF-stimulated pAkt S473 HTRF, 20 min; stronger effect = lower value | 360,000 tested, 0.32% active; in the data active means activity change below about -80%; inconclusive means mostly about -51% to -80%
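Single-point screen (50 µM final compound) in Neuro2A cells stimulated 20 min with 6 nM IGF at 37 deg C. After lysis, Ser473-phosphorylated Akt read by HTRF (ex 330 nm, em 615/665 nm) as the 665/615 ratio.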
CCT chaperon mod: cytosolic chaperonin activity modulation | AID 651819 | 360,000 tested, 0.3% active | activity change, % (no concentration beside the values), hits read low | purified chaperonin ATPase assay, HTRF ADP detection, 30 min; in the data active means activity change below about -30%
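First, chaperonin was dispensed at 40 nM or 20 nM final depending on batch activity. Next, compounds were pinned at 76 uM and ATP added at 10 uM. After 30 min at 37 °C, ADP detection reagents ran 30 min at ambient temperature.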
A-T KAP1 phos: candidate therapy for ataxia-telangiectasia; F2112 A-T fibroblasts, KAP-1 phosphorylation AlphaLISA; neocarzinostatin DNA damage 30 min before lysis; Potency, µM (titrated, usually from 57.5 µM), most hits filed as activators; 320,000 tested, 0.19% active; further: nearly all actives have a fitted effect of over 45% in size
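ATM-like activity read as KAP-1 phosphorylation via AlphaLISA donor/acceptor antibody pairs after lysis and 6 hr at 25C. Cells were ATM-null patient fibroblasts (F2112, hTERT), dosed 60 min, then exposed to the DSB inducer NCS for 30 min.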
Mm-Cpn inhibitor: M. maripaludis TRiC chaperonin inhibition. Potency, µM (highest dose often 76.9 µM), actives largely listed as inhibitors. purified Mm-Cpn ATPase, ADP Transcreener TR-FRET. 330,000 tested, 0.031% active; further: nearly all actives have a fitted effect of over 80% in size
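25 nM Mm-CPN + cpd, 10 min 37°C; + 10 uM ATP, 30 min 37°C; buffer 30 mM Tris pH 7.4, 100 mM KCl, 5 mM MgCl2, 1 mM DTT; Transcreener ADP HTRF detection 30 min RT.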
Hits are given with their value; – = inactive; ? = inconclusive; · = no result given; [ ] = another dose, or the depositor's remark. Unless noted, the call rests on the fitted dose curve; in most records, active means well fitted curve in the direction sought with a large enough effect; inconclusive means small, poorly fitted or top-dose-only effect, or another doubt; inactive means no such curve, though single readings can be large; an effect the other way counts as inactive or inconclusive.

SMILES	BRCA1 expr act	Akt phos inh	CCT chaperon mod	A-T KAP1 phos	Mm-Cpn inhibitor
C=C(C)C1Cc2cc3ccc(=O)oc3cc2O1 (stereo not given)	10µM	–	–	–	–
Cn1cccc1C(=O)OCC(=O)NCc1ccc2c(c1)OCO2	–	–	–	–	–
CCOC(=O)c1c(C)nc2sc3c(=O)n(-c4ccc(C(C)=O)cc4)cnc3c2c1-c1ccc(OC)cc1	–	-108.0%	–	–	–
C=C1C=C(C)n2ncc(C(=O)Nc3cccc4cnccc34)c2N1	–	·	·	·	·
Cc1cccc(NC(=O)c2cc(C)nc3ccccc23)c1	–	–	-39.3	–	–
COc1cccc(-c2csc(NC(C)=O)n2)c1	13µM	–	–	–	–
O=C(Nc1ccc2c(c1)OCCO2)c1ccccc1F	–	–	–	–	–
CSc1ncccc1C(=O)OCC(=O)Nc1ccc2c(c1)OCO2	–	–	–	–	–
COC(=O)c1ccc(C(=O)Nc2ccc(F)cc2)cc1	–	–	–	28.2µM	–
O=C(NCc1ccco1)c1cc(-c2ccc(Cl)cc2)on1	–	–	–	–	–
Clc1ccc(N/N=C/c2ccncc2)cc1Cl	7.1µM	–	–	–	–
C/C(=C\c1ccccc1)C(=O)Nc1nccs1	3.2µM	–	–	–	–
COc1ccc(NC(=O)/C=C/c2ccco2)cn1	–	–	–	–	–
CC(C)C(NC(=O)c1ccc(Cl)cc1)C(=O)NCC1CCCO1 (stereo not given)	–	–	–	–	–
CCOc1ccc(-c2nc(C#N)c(NC3CC3)o2)cc1	10µM	–	–	–	–
CCN(C(=O)CSc1nc2ccccc2n1CC(=O)N(C)C1CCCCC1)c1ccccc1	–	·	·	·	·
CCc1ccc(-c2csc(NC(=O)Oc3ccccc3)n2)cc1	7.9µM	–	–	–	–
Cc1ccc(-c2[nH]ncc2CNC(C)c2ccccc2)cc1 (stereo not given)	–	·	·	·	·
CCCCC(=O)N(C)c1c(C)nc2ccc(C(=O)NCc3ccccc3OC)cn12	–	–	–	·	·
CSCCC(NC(=O)OC(C)(C)C)C(=O)Oc1ccc2c(=O)c(-c3ccc4c(c3)OCCO4)coc2c1 (stereo not given)	–	-84.7%	–	–	–[15.4 µM]
COc1ccc(CC(=O)Nc2cc(Cl)ccc2N2CCCC2)cc1	–	–	–	–	–
CC1CCc2c(sc(/N=C/c3ccco3)c2C(N)=O)C1 (stereo not given)	–	–	–	15.8µM	–
COC(=O)c1ccc(NC(=O)C2CC(=O)N(c3cc(C)ccc3C)C2)cc1 (stereo not given)	–	-105%	–	–	–
CCOC(=O)c1ccc(Nc2ncnc3nc[nH]c23)cc1	6.31µM	–	–	–	–
CCn1nnnc1Sc1nc(C)nc2scc(-c3ccccc3)c12	–	·	·	·	·
SMILES	BRCA1 expr act	Akt phos inh	CCT chaperon mod	A-T KAP1 phos	Mm-Cpn inhibitor
O=C(NCc1csc(-c2ccccc2)n1)c1ccco1	10µM	–	–	–	–
Cc1ccc2cc3cc(C(=O)NC4CCCCC4)oc3nc2c1	4µM	–	–	–	–
CCc1ccc(NC(=O)C(=O)NCc2ccccn2)cc1	3.5µM	–	–	–[11.5 µM]	–
Cc1nc(N2N=C(c3ccc(Cl)cc3)CC2c2ccco2)sc1C(=O)N(C)C (stereo not given)	–	–	–	31.6µM	–
CCn1cnc2sc(C(=O)N(Cc3ccc(N(C)C)cc3)Cc3ccco3)c(C)c2c1=O	–	-109%	–	–	–
CCCNS(=O)(=O)c1cc2c(cc1Br)CCN2C(=O)CC	–	–	–	·	·
CC(=O)Nc1ccccc1C	–	·	–	–	–
NC(=O)C1CCN(c2nc(-c3ccc(Br)cc3)cs2)CC1	1.8µM	–	–	–	–
C/C(=N\NC(=O)c1ccccc1)c1cccc(Br)c1	10µM	–	–	–	–
COc1ccc(C2=C(Nc3ccc(C)cc3)c3ccccc3C2=O)cc1	–	–	–	–	–
CC(=O)Nc1ccc(C(=O)CSc2ncn(-c3ccccc3)n2)cc1	–	-119.9%	–	–	–
O=C(O)C1CCCC1	–	·	·	·	·
Cc1cc(-n2c(C)nc3ccccc3c2=O)ccc1NC(=O)c1cccc([N+](=O)[O-])c1C	–	·	·	·	·
COc1ccc(/C=C/C(=O)Nc2ccccc2C(=O)O)cc1	–	–	-36	–	–
COc1ccccc1C(=O)NC(=S)Nc1cccnc1Cl	–	–	–	–	–
C=C1C=C(C(F)F)n2ncc(C(=O)NCc3ccc(Cl)cc3Cl)c2N1	–	·	·	·	·
CC(C)c1ccc(NC(=O)Cn2c(=O)oc3cc(S(=O)(=O)N4CCCC4)ccc32)cc1	–	·	·	·	·
NC1=NC(=O)/C(=C\C=C\c2ccccc2)S1	–	–	–	–	–
O=S(=O)(c1ccc(C(F)(F)F)cc1)N1CCN(c2nc(-c3ccccc3)nc3ccccc23)CC1	–	·	·	·	·
FC(F)(F)c1cccc(-c2ccn3ncnc3n2)c1	–	–	-56	–	–
COc1ccc2nc(N)sc2c1	–	–	–	–	–
CC(/C=N/NC(=O)Cc1cccs1)=C\c1ccccc1	?	–	–	–	–
Cc1cc(C)cc(C(=O)Nc2nc3ccccc3[nH]2)c1	7.9µM	–	–	–	–
CC1CC(NC(=O)c2cc3c(=O)n4ccccc4nc3n2C)CC(C)(C)C1 (stereo not given)	–	–	–	28.2µM	–
O=[N+]([O-])c1cccc(/C=C/c2ccncc2)c1	–	–	–	–	–
SMILES	BRCA1 expr act	Akt phos inh	CCT chaperon mod	A-T KAP1 phos	Mm-Cpn inhibitor
CCN=C1NN=C(c2ccc(C)cc2)CS1	2.2µM	–	–	–	–
CNc1ncnc2c1ncn2[C@H]1CN(Cc2cccc3ccccc23)C[C@@H](CO)O1	–	–	–	·	·
Cc1ccc(-c2csc3ncnc(-n4nnc5ccccc54)c23)cc1	–	–	–	–	–
Cc1ccc(OCC(=O)N2CCc3ccccc3C2)c(Br)c1	12.6µM	–	–	–	–
COc1ccc(NC(=O)CSc2nnc(C3CC3)n2-c2ccccc2)cc1	–	–	–	–	–
O=C1NC(=Nc2ccccc2)CS1	–	–	–	11.2µM	–
COc1cc(OC)c(/C=C/c2cc3c4ccccc4ccc3[n+](C)c2)c(OC)c1	–	·	·	·	·
